Compounds without any hit were thinned out: in the full panel of roughly 83,000, 20% have a hit.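 Single-concentration screen, 48 h exposure, 96-well plates. Endpoint: percent growth. Below 10 = active.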 Unmarked numbers belong to inactive results. Activity calls are given as the source filed them.

The experiment relates to HL-60(TB) leukemia. Put plainly: NCI-60 one-dose screen, 48 h (100 = growth as untreated, 0 = no growth, -100 = all killed). Particulars: 10 µM unless noted.
For `O=[N+]([O-])c1cccc(-c2nc3sccn3c2-c2ccnc(NCCCNS(=O)(=O)c3ccc(C(F)(F)F)cc3)n2)c1`, the growth is 0.27% (active).

Take `O=C1C2=C(Nc3cc(Cl)ccc3N2)OC1c1c[nH]c2ccc(COc3ccccc3)cc12` (centres undefined): the growth was 81.6%.

As to `O=C(O)CCCn1c(SCc2c(Cl)cccc2Cl)nc2ccsc2c1=O`, the growth is -4.86% (active).

Take `Brc1c[n+](Cc2ccc3ccccc3c2)cn1Cc1ccc2ccccc2c1`: the growth was -47.5% (active).

Take `C=C1C(=O)O[C@H]2[C@H]1CC/C(COC(=O)NCc1c[nH]c3ccc(Br)cc13)=C\CC[C@@]1(C)O[C@@H]21`: the growth was -26.9% (active).

Consider `S=C(Sc1ccc(Cl)cc1)Sc1ccc(Cl)cc1`, for which the growth was -63.7% (active).

As to `C=CCSSC1N=CNc2nc[nH]c21` (centres undefined), the growth was 32%.

In the case of `O=S(=O)(NCCCNc1cc(-c2c(-c3cccc(O)c3)nc3sccn23)ccn1)c1cccc2ccccc12`, the growth was 41.3%.

As to `CCN(CC)S(=O)(=O)c1ccc(S(=O)(=O)N2CCC[C@@H](C(=O)N3CCN(c4nc(C(C)C)no4)CC3)C2)cc1`, the growth was 68.5%.

Turning to `C[C@@H](Oc1cc(-c2cnn(C3CC4(CNC4)C3)c2)cnc1N)c1c(Cl)ccc(F)c1Cl`, the growth was -1.19% (active).

Regarding `CC1(C)N=C(N)N=C(N)N1c1cccc(CCCCOc2ccccc2)c1`, the growth is 13.6%.

Regarding `CCOC(=O)c1c[nH][nH]c1=O`, the growth is 110%.

In the case of `COc1ccc(-c2cc(-c3ccc(N(C)C)cc3)c(C#N)c(N3CCCC3)n2)cc1`, the growth is 67.2%.

Turning to `C=C(C)[C@@H]1CC[C@]2(C(=O)NCCCN)CC[C@]3(C)[C@H](CC[C@@H]4[C@@]5(C)CC[C@H](O)C(C)(C)[C@@H]5CC[C@]43C)[C@@H]12`, the growth was 1.25% [100 µM] (active).

(Values after PubChem BioAssay (NCI).)
